Measured values published in PubChem BioAssay (NCI).
About 83,000 compounds went through this panel and 20% of them were active in at least one assay; those are over-represented in the sample as a whole.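 Each cell line was grown in a 96-well plate and treated with one concentration of compound for 48 hours. Values below 10 were considered active.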 The source made the active and inactive calls.

test system: KM12 colon; assay: NCI-60 one-dose screen, 48 h (100 = growth as untreated, 0 = no growth, -100 = all killed); conditions: 10 µM unless noted
Method: Growth inhibition of the KM12 human tumor cell line is measured as a screen for anti-cancer activity. Cells are grown in 96 well plates and exposed to the test compound for 48 hours. Compounds are tested at a single concentration, which is 10^-5 M for most compounds. The reported endpoint is percent growth (GI% or GIPRCNT), where numbers from 0 - 100% represent growth inhibition, and numbers from -100% - 0 represent cell death. For example, a value of 40 represents 60% growth inhibition. A value of 0 means no net growth occurred over the course of the experiment. A value of -40 indicates 40% of cells at the beginning of the experiment died by the end of the experiment. A value of -100 means all cells are dead at the end of the experiment.
NCI-60 Human Tumor Cell Lines Screen was performed using the standard one-dose NCI protocol, which is described in more detail at https://dtp.cancer.gov/discovery_development/nci-60/default.htm.
Compounds with GIPRCNT values below 10 were considered active. Activity score was based on GIPRCNT using the following formula: […]
Score is 0 for GIPRCNT values of 100 or above, 50 for GIPRCNT values of 0, and 100 for GIPRCNT values of -100.

Structure (SMILES) | growth
N#Cc1ccc(S(=O)(=O)Nc2ccc(-c3cnc(N)[nH]3)cc2)cc1 | 103% (inactive)
COc1cc(C2=NN(C(C)=O)C(c3ccc(N4CCOCC4)cc3)C2)cc(OC)c1OC (stereo not given) | 106% (inactive)
O=c1oc2ccc(-c3ccc(F)cc3F)cc2c(=O)n1-c1ccc(F)c(F)c1 | 3.33% (active)
CCNC(=O)Oc1ccc(/C(=C(/C)c2ccccc2)c2ccc(OCCN3CCCC3)cc2)cc1 | 81.8% (inactive)
C#CCOc1ccc(C(Nc2ccc(OC)cc2)c2nnnn2C2CCCCC2)cc1 (stereo not given) | 102% (inactive)
COc1ccc(C2CC(c3ccc(Nc4nc(NCCO)nc(Nc5ccc(Cl)cc5)n4)cc3)=Nc3c(N)nc(N)nc3N2)cc1 (stereo not given) | 55.4% (inactive)
O=c1[nH]c(CNc2ccc(NCc3c(-c4ccccc4)no[n+]3[O-])cc2)nc2c1cnn2-c1ccccc1 | 73.3% (inactive)
C#C[C@]1(O)CC[C@H]2[C@@H]3CC=C4c5sc(Nc6ccc(OC)nc6)nc5CC[C@]4(C)[C@H]3CC[C@@]21C | 19.6% (inactive)
C/C(=C(/c1ccc(O)cc1)c1ccc(OCCN(C)C)cc1)c1ccc(Cl)cc1 | 44.8% (inactive)
N/C(=N\c1nc2c(Cl)cccc2s1)C(Cl)(Cl)Cl | 41.5% (inactive)
CC1CCc2c(sc3nc(SCC(=O)N/N=C/c4ccc(Cl)cc4)n(-c4ccccc4)c(=O)c23)C1 (stereo not given) | 103% (inactive)
O=C1c2c(c3c4cccnc4[nH]c3c3ccc4ccccc4c23)C(=O)N1CCN1CCNCC1 | 73.6% (inactive)
CCCCCCNC(=O)Oc1ccc(/C(=C(\C)c2ccc(OC)cc2)c2ccc(OCCN(C)C)cc2)cc1 | 99.2% (inactive)
CCOC(=O)c1c(NC(=O)c2ccc(F)cc2F)sc2c1CCC(=O)C2 | 90.9% (inactive)
COc1cc(/C=N/n2cnc3oc(-c4ccccc4)cc3c2=N)cc(CN2CCCCC2)c1O | -72.6% (active)
Nc1nc(-c2cccc([N+](=O)[O-])c2)c(N=Nc2cccc(Cl)c2)s1 | 25.7% (inactive)
C(=C(\C1=NCCN1)n1cnc2ccccc21)/c1ccc2ccccc2c1 | 69.2% (inactive)
CCOC(=O)c1c(Nc2ccccc2)nn2c(-c3ccc(Br)cc3)ccnc12 | 78.3% (inactive)
COC1=C(c2ccccc2)C(=O)C(OC)=C(c2ccccc2)C1=O | 98.6% (inactive)
COc1cc2c3c(n(CCCN4CCCC4)c(=O)c2cc1OC)-c1cc2c(cc1C3=O)OCO2 | -23.4% (active)

Structure (SMILES) | growth
O=C(NNc1nc2cc(F)cc(F)c2n2cccc12)c1ncccn1 | 22.3% (inactive)
COc1ccc(Cn2cc3c(c2-c2ccccc2)CCCc2cnoc2-3)cc1 | 32% (inactive)
Cc1ccc(NC(=O)c2cccc(CN3CCN(C)CC3)c2)cc1Oc1ccc(-c2[nH]nc3ncnc(N)c23)cc1 | 37.4% (inactive)
C#C[C@]1(O)CC[C@H]2[C@@H]3CC=C4c5sc(C6CC6)nc5CC[C@]4(C)[C@H]3CC[C@@]21C | 57.4% (inactive)
O=C(/C=C/c1cccc(O)c1)c1ccc(O)cc1 | 33.4% (inactive)
C/C(=N/Nc1nc(N/N=C(/C)c2ccc([N+](=O)[O-])cc2)nc(N2CCOCC2)n1)c1ccc([N+](=O)[O-])cc1 | 82.2% (inactive)
Nc1ccc(-c2nnc(SCc3ccc(O)c4ncccc34)n2-c2ccccc2)cc1 | 17.8% (inactive)
CCN1CCN(c2cc(C(=O)Nc3nc4ccc(Oc5ccnc(C(=O)NC)c5)cc4s3)cc(C(F)(F)F)c2)CC1 | 56.9% (inactive)
COc1ccc(NC(=O)[C@H](C)N)cc1C(=O)Nc1cccc(-c2cc(=O)c3c(OC)c(OC)c(OC)cc3o2)c1 | 68.1% (inactive)
COC[C@@]1(C)CC[C@]2(C)CC[C@]3(C)C(=CC[C@@H]4[C@@]5(C)CCCNC(C)(C)[C@@H]5CC[C@]43C)C2C1 (stereo not given in full) | 61.4% (inactive)
CCNC(=O)Oc1ccc(/C(=C(/C)c2ccc(Cl)cc2)c2ccc(OCCN(C)C)cc2)cc1 | 89.8% (inactive)
CCC(=O)Nc1cc(Nc2cc(NC3CC3)n3ncc(C#N)c3n2)ccc1C | 32.5% (inactive)
Cc1ccc(NC(=O)c2ccc(CN3CCN(C)CC3)c(C(F)(F)F)c2)cc1Oc1ccc(-c2[nH]nc3ncnc(N)c23)cc1 | 17.7% (inactive)
C/C(=N\NC(=O)CSc1nc2sc3c(c2c(=O)n1-c1ccccc1)CCC(C)C3)c1ccc(Cl)cc1 (stereo not given) | 25.1% (inactive)
O=C1Nc2ccc(Cl)cc2/C1=C/c1ccc(OCc2ccc(F)cc2)cc1 | 98.8% (inactive)
O=C(c1cccc(F)c1)n1ccc2cc(NC(=S)Nc3cccnc3)ccc21 | 97.9% (inactive)
Cc1cc(=O)n2nc(-c3cn(C)c4ccc(Cl)cc34)sc2n1 | 94.1% (inactive)
O=C(CCCCCCN1CC(=O)N2[C@@H](c3cc(F)cc(F)c3)c3[nH]c4ccccc4c3C[C@H]2C1=O)NO | 69.7% (inactive)
O=C(COc1cccc2cccnc12)Nc1ccc(C(=O)/C=C/c2ccc(Cl)cc2)cc1 | 86.5% (inactive)
CSc1ccc(/C(=N/N=C(N)N)c2ccccc2)cc1 | 17.2% (inactive)
